Compound activity as filed in PubChem BioAssay.
TrxR1 inh: rat TrxR1 inhibition | O89049 | recombinant rTrxR1, NADPH fluorescence consumption, selenite substrate | Potency, µM (top dose mostly 114 µM), inactives show at the highest dose activity change, negative = inhibition, usual class: inhibitors | actives 1% (n = 390,000) | AID 588453; further: nearly all actives have a fitted effect of over 65% in size
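Rat TrxR1 (90 nM in the dispensed reagent) was pre-reduced with 400 uM NADPH for 5 min at room temperature, then incubated with compound for 15 min. After 400 uM selenite was added, NADPH fluorescence (Ex 340/Em 450 nm) was followed for 8 min.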
RGS4 inhibitor: blocks human RGS4-accelerated GTP hydrolysis; P49798; Transcreener GDP fluorescence polarization, RGS4-accelerated GTP hydrolysis; Potency, µM (doses to about 114 µM), without a hit: at the top dose activity change, negative = inhibition, usual class: inhibitors; actives 0.039% (n = 390,000); AID 504845; further: nearly all actives have a fitted effect of over 75% in size
Target sequence (P49798 whole entry, looked up): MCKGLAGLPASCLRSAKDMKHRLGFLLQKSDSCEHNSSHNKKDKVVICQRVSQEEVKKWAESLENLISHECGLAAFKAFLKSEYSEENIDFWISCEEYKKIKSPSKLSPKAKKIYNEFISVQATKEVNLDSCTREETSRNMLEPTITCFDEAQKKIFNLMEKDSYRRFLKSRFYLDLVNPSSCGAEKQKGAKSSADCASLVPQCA
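MLSMR compounds (23 nl, pin-transferred) preincubated 10 min at room temperature with a 500nM (2x) first reagent, then RGS4 at 900nM (2x) plus Transcreener GDP mix added; fluorescence polarization (620/688 nm) read before and after 90 min at 30 °C.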
GALK inh: blocks human galactokinase activity; P51570; Purified GALK, Kinase-Glo residual ATP luminescence; Potency, µM (titrated, usually from 57.5 µM), for inactives: top-dose activity change, negative = inhibition, actives largely listed as inhibitors; actives 0.007% (n = 270,000)
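Compounds were pin-transferred into ATP buffer (35 uM final), then GALK plus galactose (5 nM, 100 uM final) was added. After 1 h at room temperature, Kinase-Glo Plus was added and luminescence read after 10 min.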
USP2a block: USP2a (human) protease inhibition | O75604 | USP2 core, Ub-CHOP2 coupled fluorogenic reporter, 485/531 | Potency, µM (highest dose often 38.3 µM), for the others: at the top dose activity change, negative = inhibition, actives largely listed as inhibitors | actives 0.01% (n = 330,000) | AID 463254;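 further: plate controls were DMSO wells for no effect and full inhibition by NEM control for full effect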
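USP2 core (10nM final) preincubated 30min RT with compound in 20mM Tris-HCl pH 8.0, 2mM CaCl2, 2mM beta-mercaptoethanol, 0.05% CHAPS; 25nM Ub-CHOP2 plus 25nM reporter substrate added, fluorescence (Ex485/Em531) read after 60min.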
Eya2 phos inh: blocks the phosphatase activity of human Eya2 | AID 488837 | Potency, µM (top dose mostly 76.9 µM), for the others: top-dose activity, negative = inhibition, usual class: inhibitors | actives 0.006% (n = 330,000) | recombinant Eya2, OMFP fluorescence dephosphorylation (OMFP is methylfluorescein phosphate) | O00167
Target sequence (O00167 whole entry, looked up): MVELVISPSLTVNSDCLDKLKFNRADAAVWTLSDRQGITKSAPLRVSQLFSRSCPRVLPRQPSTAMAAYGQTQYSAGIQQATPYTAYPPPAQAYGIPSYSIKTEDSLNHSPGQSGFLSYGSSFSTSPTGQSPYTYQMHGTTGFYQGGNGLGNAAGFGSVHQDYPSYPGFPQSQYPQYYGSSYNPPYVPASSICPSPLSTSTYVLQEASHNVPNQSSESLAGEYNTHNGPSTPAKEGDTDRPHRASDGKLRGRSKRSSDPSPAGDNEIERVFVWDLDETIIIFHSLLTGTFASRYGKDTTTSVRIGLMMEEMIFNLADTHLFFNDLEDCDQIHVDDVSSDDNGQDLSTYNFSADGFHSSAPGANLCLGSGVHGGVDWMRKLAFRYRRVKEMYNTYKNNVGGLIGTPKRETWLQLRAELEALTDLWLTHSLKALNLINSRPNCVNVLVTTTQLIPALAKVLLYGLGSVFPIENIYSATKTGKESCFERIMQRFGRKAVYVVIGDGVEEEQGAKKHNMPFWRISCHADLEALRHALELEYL
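Eya2 protein (added as 0.2 uM solution) was preincubated with compound for 10 min at ambient temperature in 50 mM HEPES pH 7.5, 50 mM NaCl, 5 uM MgCl2, 0.05% BSA, 1 mM DTT. OMFP (added at 50 uM) then reacted 10 min; fluorescence read at 485/525 nm.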
TrxR1 substrate: is turned over as a substrate by rat TrxR1; O89049; purified TrxR1 substrate turnover, NADPH consumption readout; Potency, µM (series often up to 114 µM), inactives show at the highest dose activity change, negative = substrate turnover; actives 0.01% (n = 390,000); further: nearly all actives have a fitted effect of over 50% in size
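Rat TrxR1, dispensed at 90 nM, was prereduced with 400 uM NADPH (final) for 5 min at ~22 deg C, then incubated with compound 15 min before 400 uM selenite. A first-read NADPH fluorescence drop versus no-compound background flagged substrates.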
* = called active by the depositor; ? = inconclusive; . = no result given; [ ] = remark or other dose. Rows were chosen to be rich in hits. Some 1% of all compounds tested hit in one or more screens of this group. The call rests on the fitted dose curve; in most records, active means well fitted curve in the direction sought with a large enough effect; inconclusive means small, poorly fitted or top-dose-only effect, or another doubt; inactive means no such curve, though single readings can be large; an effect the other way counts as inactive or inconclusive. Unless noted, on the % scale 0 is the no-effect control and ±100 the full control effect; potency means the concentration at half of the fitted maximal effect.

SMILES | TrxR1 inh | RGS4 inhibitor | GALK inh | USP2a block | Eya2 phos inh | TrxR1 substrate
CC[n+]1ccnc2ccccc21 | ? | . | . | . | . | 5%
O=C(CCNc1cccc(Cl)c1)c1cccs1 | 10µM* | -7% | -2% | -2% | -5% | 6%
COc1ccc(S(=O)(=O)N2CCCN(CC(=O)C(C)(C)C)CC2)cc1 | 13µM* | -31% | 0% | 1% | 2% | 1%
O=C(C[n+]1ccccc1Br)c1ccc2c(c1)CCCC2 | -29% | . | . | . | . | 7%
Cc1ccc(NCCC(=O)c2cccs2)cc1Cl | ? | -15%[11.4 µM] | 0% | -1% | -3% | -4%
CCc1ccc(-c2nc(CS(=O)CC(=O)NC3CC3)c(C)o2)cc1 (stereo not drawn) | 16µM* | -21%[56.9 µM] | 5% | 1% | 0% | -5%
O=c1c(Br)ccc(Br)cc1Br | 0.2µM* | -126% | . | . | . | 13%[11.4 µM]
O=C(Nc1ccc(Cl)cc1Cl)c1cnn2c1NC(=C1CC1)C=C2C(F)F | 10% | . | . | . | . | 9%
COC(=O)c1ccc(C2Nc3c(C)cc(C)cc3C3C=CCC32)cc1 (stereo not drawn) | 4µM* | ? | . | . | . | 14%
COc1ccc(C(=O)N2CCCC(CO)(Cc3ccccc3C)C2)o1 (stereo not drawn) | 50µM* | -31% | 0% | 2% | 2% | 0%
CCC(C)Nc1nc(CN2CCOCC2)nc2sc3c(c12)CCC3 (stereo not drawn) | 15%[11.4 µM] | -9% | 1% | 1% | -3% | 2%[57.1 µM]
CCOC(=O)c1cc(-c2ccc(/C=C3/C(=O)NC(=O)C(C#N)=C3C)o2)ccc1Cl | 10µM* | ? | 6% | 0% | 4% | -2%[57.1 µM]
COc1ccc(C2/C(=C(\O)c3ccc4c(c3)OCCO4)C(=O)C(=O)N2CCCN(C)C)c(OC)c1 (stereo not drawn) | 10µM* | -52% | 2% | 3% | -4%[15.4 µM] | -8%
O=C(CSc1nccn1-c1ccc(F)cc1)Nc1ccc(OC(F)(F)F)cc1 | 20%[57.1 µM] | -51% | . | . | . | 2%[57.1 µM]
N#CC(c1ccccn1)c1ncc(C(F)(F)F)cc1Cl (stereo not drawn) | 1% | 17% | -3% | 2% | 4% | -2%
C=CCc1cccc(C=NNC(=O)CN2CCN(Cc3ccccc3)CC2)c1O | -11%[57.1 µM] | 13%[56.9 µM] | . | . | -6% | -2%[57.1 µM]
C=CCN1CC[C@@H](O)C(=C)S1(=O)=O | 8% | . | . | . | . | -2%
C/C=C(\C)C(=O)N1CC2(CC(c3cccc(NC(=O)COc4ccc(Cl)cc4)c3)=NO2)C[C@@H]1C(N)=O (stereo partly drawn) | 1%[57.1 µM] | -6% | -3% | 0% | 10% | -8%[57.1 µM]
CN(C)c1ccc(/C=C/c2cc(/C=C/c3ccc(N(C)C)cc3)c3ccccc3n2)cc1 | 27% | . | . | . | . | -1%[0.0914 µM]
O=[N+]([O-])c1ccc(O)c(C2=NNC(c3ccccc3F)C2)c1 (stereo not drawn) | 35µM* | -44% | -2% | -1% | 2% | -1%
COC(=O)C1=C(C)N(CCc2ccc(OC)c(OC)c2)C(=O)/C1=C\N(C)C | 10µM* | ? | 0% | 0% | -2% | 4%
O=C(O)c1ccc2c(c1)[C@@H]1C=CC[C@@H]1[C@H](c1ccccn1)N2 | 4µM* | ? | . | . | . | -5%
C/C=C/C=C\C(=O)Nc1cccc(C2=NOC3(C2)C[C@@H](C(N)=O)N(C(=O)c2cc([N+](=O)[O-])cc([N+](=O)[O-])c2C)C3)c1 (stereo partly drawn) | 16µM* | ? | -3% | -8% | 2% | 5%[57.1 µM]
O=C(COC(=O)c1ccc2c(c1)OCO2)NC1CCS(=O)(=O)C1 (stereo not drawn) | 79µM* | -15% | 3% | -4% | 5%[15.4 µM] | 11%
Fc1ccc2c(c1)C1C=CCC1C(c1cc3c(cc1Br)OCO3)N2 (stereo not drawn) | 7% | -8% | . | 1% | -9% | 8%[57.1 µM]
SMILES | TrxR1 inh | RGS4 inhibitor | GALK inh | USP2a block | Eya2 phos inh | TrxR1 substrate
COc1ccc2[nH]cc(C(=O)CNc3nccs3)c2c1 | 9% | . | . | . | . | 6%
COc1cccc(NC(=O)CN2CCN(C(=O)c3ccco3)CC2)c1 | 71µM* | -26% | 1% | 0% | 5% | 9%
O=C(O)c1cc(NCc2cc(O)ccc2O)ccc1O | 40µM* | ? | . | . | . | 7%
Cc1ccc(S(=O)(=O)N2CCN(c3nc(-c4cncn4C)nc4ccccc34)CC2)cc1 | 7% | 11% | . | . | . | 11%
CSc1ncc(Cl)c(C(=O)Nc2nnc(SC)s2)n1 | 13%[57.1 µM] | -33% | 1% | 1% | 3% | -10%
CN(CCO)c1cc(N2CCC3(CC2)OCCO3)c2nonc2c1[N+](=O)[O-] | 28µM* | 2% | 1% | 4% | -9% | -33%
Oc1ccc(COC2CCCC2)c2cccnc12 | . | . | . | 1% | -6% | .
CCCn1nc([N+](=O)[O-])c(C(C#N)c2nc3ccccc3o2)c(Cl)c1=O (stereo not drawn) | 11µM* | ? | -3% | -8% | -10% | -15%
O=C(O)c1ccccc1C(=O)c1ccc(-c2ccccc2)cc1 | 19% | 3% | -1% | -2% | 0% | -3%
O=S(=O)(c1ccccc1C(F)(F)F)N1CCN(c2nc(-c3cccs3)nc3ccccc23)CC1 | 41% | 16% | . | . | . | 14%
CCOC(=O)/C(=C/c1ccc(OC(=O)c2ccncc2)cc1)C(C)=O | 6.3µM* | -36% | 2% | -3% | -14% | 14%[57.1 µM]
CC(C)(C)CC(=O)Nc1cc(S(=O)(=O)N2CCCCCC2)ccc1Cl | 14% | -6% | 3% | 2% | -6% | -4%
CCOc1cccc(C(=O)NC(=S)Nc2cccnc2)c1 | -59% | -52% | . | 1% | -3% | 11%[57.1 µM]
CCCN1C(=O)S/C(=C/c2ccc(N3CCOCC3)o2)C1=O | 28µM* | ? | -2% | ? | 2% | -13%
COC(=O)c1ccccc1NC(=S)NC(=O)c1ccc2c(c1)OCO2 | 8.9µM* | ? | -5% | 1% | -10% | 2%
O=C(Nc1ccccc1-c1cn2c(CN3CCNCC3)csc2n1)c1cnc2ccccc2n1 | -15% | . | . | . | . | -5%
CN(C)c1ccc(/C=C/c2cc3ccccc3cn2)cc1 | -15% | . | . | . | . | -8%
CCCCS/C(=C(/C#N)C(N)=O)c1cc2c([nH]1)CCCC2 | 45µM* | -38% | 0% | 0% | -10% | -13%
